Compound activity as filed in PubChem BioAssay.
ATXN2 expr inh – inhibitors of ATXN2 expression; Potency, µM (highest dose often 57 µM), for inactives: top-dose activity change, negative = inhibition, most hits filed as inhibitors; HEK-293 ATXN2-luciferase reporter, luminescence, 24 h; 0.72% of 360,000 active; further: potency means the concentration at half of the fitted maximal effect; on the % scale 0 is the no-effect control and ±100 the full control effect; nearly all actives have a fitted effect of over 55% in size
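ATXN2-luciferase reporter cells (luciferase flanked by upstream and downstream ATXN2 gene portions) were treated 24 h at 37 °C with compounds at up to 57 uM. SteadyGlo luminescence gave expression; GF-AFC fluorescence gave viability.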
S2 tox – reduces viability in counter-screen for ATXN expression inhibitors; AID 651635; 0.49% of 400,000 active; Potency, µM (highest dose often 56.7 µM), actives largely listed as cytotoxic; S2 cells (HEK-293 line with an ATXN2-luciferase reporter) viability, CellTiter-Fluor protease fluorescence, 24 h; further: potency means the concentration at half of the fitted maximal effect; nearly all actives have a fitted effect of over 40% in size
TGFb inhibitor – inhibitors of TGF-b signaling; HepG2 CAGA-GFP TGF-b/SMAD3 reporter, GFP fluorescence, 18 h; TGF-beta stimulated, 500 pg/mL final; 1.2% of 410,000 active; Potency, µM (top dose mostly 46.1 µM), inactives show at the top dose activity, negative = inhibition, most hits filed as inhibitors; AID 588855; further: potency means the concentration at half of the fitted maximal effect; on the % scale 0 is the no-effect control and ±100 the full control effect; nearly all actives have a fitted effect of over 65% in size
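TGF-beta reporter screen: HEPG2 CAGA-GFP, 1% FBS, 500 pg/mL TGF-beta final, 18 h; per-cell GFP summed per well; curves fitted and categorized by class.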
HepG2 viability – counter-screen for TGF-b inhibitors: cytotoxicity in HepG2 cells; Potency, µM (top dose mostly 46.1 µM), inactives show top-dose activity change, negative = cytotoxicity, most hits filed as cytotoxic; HepG2 CAGA-GFP viability, ATP luminescence, 18 h; 0.76% of 410,000 active; AID 588856; further: potency means the concentration at half of the fitted maximal effect
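HepG2 CAGA-GFP cells (1000/well, DMEM with 1% FBS) received compound, then TGF-beta at 500 pg/mL final, and were incubated 18 hours at 37 degrees C. Viability was read by CellTiter-Glo luminescence. Media-only wells were set as complete cell-killing and DMSO as no toxicity.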
DRD3 agonist – activates the human D3 dopamine receptor. P35462. D3R DiscoveRx beta-arrestin cells, luminescence, 90 min. max activation, %. 0.58% of 410,000 active. AID 652048; in the data active means max activation above about 30%; further: 0% is about no effect
Target sequence (P35462 whole entry, looked up): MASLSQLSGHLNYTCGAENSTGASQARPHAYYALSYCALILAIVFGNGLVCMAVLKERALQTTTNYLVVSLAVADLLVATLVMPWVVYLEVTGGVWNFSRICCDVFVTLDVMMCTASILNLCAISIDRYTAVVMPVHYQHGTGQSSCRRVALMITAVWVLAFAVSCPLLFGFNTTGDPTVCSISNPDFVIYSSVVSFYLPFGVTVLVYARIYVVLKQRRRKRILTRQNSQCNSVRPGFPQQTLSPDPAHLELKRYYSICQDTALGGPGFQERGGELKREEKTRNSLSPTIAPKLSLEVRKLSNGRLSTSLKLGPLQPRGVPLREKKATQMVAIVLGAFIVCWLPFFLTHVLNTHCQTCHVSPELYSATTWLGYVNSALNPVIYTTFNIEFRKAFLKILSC
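Cells at 1500/well, incubated overnight, then treated with pinned compounds (dopamine as control) for 90 min at 37 degrees C. DiscoveRx reagent added for 30 - 60 minutes at room temperature; luminescence read.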
D3 antag – antagonists of human D3 dopamine receptor; 2.5% of 360,000 active; max response, negative = inhibition, %; D3R cells, DiscoveRx beta-arrestin luminescence, antagonist mode; stronger effect = lower value; in the data active means max response below about -50%; inconclusive means no clear call, values can overlap the other calls; further: on the % scale 0 is the no-effect control and ±100 the full control effect
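Cells expressing the human receptor were seeded at 1500 cells/well, incubated overnight at 37 degrees C in 5% CO2, then exposed to library compounds with dopamine controls for 90 minutes at 37 degrees C before luminescent detection.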
Active calls of the source: *. Rows were chosen to be rich in hits. Some 4.8% of all compounds tested hit in one or more screens of this group. Unless noted, the call rests on the fitted dose curve; in most records, active means well fitted curve in the direction sought with a large enough effect; inconclusive means small, poorly fitted or top-dose-only effect, or another doubt; inactive means no such curve, though single readings can be large; an effect the other way counts as inactive or inconclusive.

Results for Cc1ccc2nc(-c3cccc(NC(=O)CSc4ccc(Cl)cc4)c3)oc2c1 ?
HepG2 viability: -7.7%; DRD3 agonist: -0.6

Results for CCOc1ccc(/C=C/C(=O)Nc2ccc(C(N)=O)cc2)cc1OC ?
ATXN2 expr inh: 14.2%; S2 tox: inactive; TGFb inhibitor: -1.3%; HepG2 viability: -7.6%; DRD3 agonist: 1.9; D3 antag: 0.0

What do the screens show for `COc1ccc(F)cc1C(=O)C1CCCN(Cc2ccc(Oc3ncccn3)cc2)C1` (stereo unspecified)?
ATXN2 expr inh: -36.2%; S2 tox: inactive; TGFb inhibitor: -26.8%; HepG2 viability: 0.7%; DRD3 agonist: -12.1; D3 antag: -72.8*

Results for CC(=O)NC(NC(=S)Nc1ccc(N=Nc2ccccc2C)cc1C)C(Cl)(Cl)Cl (stereo unspecified) ?
ATXN2 expr inh: 13.5%; S2 tox: inconclusive; TGFb inhibitor: 11.3%; HepG2 viability: -4.2%; DRD3 agonist: -1.3; D3 antag: -81.4*

Results for O=C1CSC2(C(=O)N(Cc3ccccc3F)c3ccccc32)N1c1cccc(C(F)(F)F)c1 (stereo unspecified) ?
ATXN2 expr inh: inconclusive; S2 tox: inactive; TGFb inhibitor: 11.2µM*; HepG2 viability: -11.2%; DRD3 agonist: -15.7

Results for O=C(Nc1cccc(-c2csc(Nc3ccc(Cl)cc3)n2)c1)c1ccccc1 ?
ATXN2 expr inh: inconclusive; S2 tox: 15.8µM*; TGFb inhibitor: inconclusive; HepG2 viability: -17.3%; DRD3 agonist: 0.0; D3 antag: 0.0

How did CC1=C(C(=O)N(C(C)C)C(C)C)CC(CC(=O)NCc2ccco2)C(=O)N1Cc1ccc(C(C)(C)C)cc1 (stereo unspecified) do in these assays?
ATXN2 expr inh: inconclusive; S2 tox: inconclusive; TGFb inhibitor: 17.8µM*; HepG2 viability: -31.8%; DRD3 agonist: -12.4; D3 antag: 10.5

Results for CCOC(=O)c1ccc(N2C(=O)c3n[nH]c(-c4ccco4)c3C2c2cccc(F)c2)cc1 (stereo unspecified) ?
ATXN2 expr inh: inconclusive; S2 tox: inconclusive; TGFb inhibitor: inconclusive; HepG2 viability: 15.8µM*; DRD3 agonist: 11.7

Results for C[C@@H](Cc1cc2c(c(C(N)=O)c1)N(CCCO)CC2)NCCOc1ccccc1OCC(F)(F)F ?
ATXN2 expr inh: -13.3%

How did COc1cc2[nH]c(C(=O)NCc3ccccc3)cc2c(OC)c1OC do in these assays?
ATXN2 expr inh: 2.9%; S2 tox: inactive; TGFb inhibitor: 20.1%; HepG2 viability: -43.1%; DRD3 agonist: -9.6; D3 antag: -105.4*

Results for CSc1cccc(NC(=O)NCc2cccc(CNC(=O)Nc3cccc(SC)c3)c2)c1 ?
S2 tox: inconclusive; TGFb inhibitor: inconclusive; HepG2 viability: 12.6µM*; DRD3 agonist: -8.6; D3 antag: -12.0

How did Cc1cc(C(=O)NCCc2ccc(Cl)cc2)c2ccccc2n1 do in these assays?
ATXN2 expr inh: -11.7%; S2 tox: inactive; TGFb inhibitor: -5.2%; HepG2 viability: -21.7%; DRD3 agonist: -21.1; D3 antag: -16.6

Results for COc1nc(N)nc(NC(=O)c2cccs2)c1N=O ?
ATXN2 expr inh: 2.4%; S2 tox: inconclusive; TGFb inhibitor: inconclusive; HepG2 viability: 12.6µM*; DRD3 agonist: -2.8; D3 antag: -5.7

How did Fc1ccc(CCn2c(Cn3c(-c4cnccn4)nc4ccccc43)nc3ccccc32)cc1 do in these assays?
ATXN2 expr inh: inconclusive; S2 tox: inconclusive; DRD3 agonist: -14.1; D3 antag: -58.7*

How did COc1ccc(OC)c(-c2cc(Cl)c3c(c2)CC(CNC(=O)[C@@H]2CCCN2C(C)=O)O3)c1 (stereo partly specified) do in these assays?
S2 tox: inactive

Results for CC(C)NC(=O)Cc1csc2nc(-c3ccccc3)cn12 ?
ATXN2 expr inh: 8.4%; S2 tox: inactive; TGFb inhibitor: 5.6%; HepG2 viability: 3.0%; DRD3 agonist: 4.5

How did N#CCc1ccc(OCCCN2CCC(C(O)(c3ccccc3)c3ccccc3)CC2)cc1 do in these assays?
ATXN2 expr inh: 0.0%; S2 tox: inconclusive; DRD3 agonist: -18.0; D3 antag: -68.2*

Results for CCN(CC)CCN(C(=O)c1cc2c(ccc3ccccc32)oc1=O)c1nc2cc3c(cc2s1)OCCO3 ?
ATXN2 expr inh: -8.4%; S2 tox: inactive; TGFb inhibitor: 12.6µM*; HepG2 viability: -84.0%; DRD3 agonist: -10.4; D3 antag: -23.8

How did CCOC(=O)C(=CNc1ccc(-c2ccco2)c(Cl)c1)C(=O)OCC do in these assays?
S2 tox: inactive; TGFb inhibitor: inconclusive; HepG2 viability: -42.7%; DRD3 agonist: 37.8*; D3 antag: 109.9

How did CCCCC(=O)NC(c1ccc(Cl)cc1Cl)c1ccc2cccnc2c1O (stereo unspecified) do in these assays?
ATXN2 expr inh: inconclusive; S2 tox: inactive; TGFb inhibitor: inconclusive; HepG2 viability: -60.4%; DRD3 agonist: 33.0*; D3 antag: -8.9

What do the screens show for `CN(C)C(=O)N1CCN(S(=O)(=O)c2ccc3ccccc3c2)CC1`?
ATXN2 expr inh: -19.8%; S2 tox: inactive; TGFb inhibitor: -10.8%; HepG2 viability: -19.7%; DRD3 agonist: 30.5*; D3 antag: -11.2

Results for CCOc1ccc(S(=O)(=O)N(CC(=O)Nc2ccc3c(c2)OCO3)c2ccccc2)cc1 ?
ATXN2 expr inh: 30.0%; S2 tox: inactive; TGFb inhibitor: -9.8%; HepG2 viability: -27.0%; DRD3 agonist: 3.4

Results for CCOC(=O)c1ccc(NC(=O)C2Cc3ccccc3CN2S(=O)(=O)c2ccc(Cl)cc2)cc1 (stereo unspecified) ?
HepG2 viability: -29.9%; DRD3 agonist: -5.0

How did COCCNc1nc(NCCOc2ccccc2Cl)c2sc(-c3ccccc3)cc2n1 do in these assays?
ATXN2 expr inh: 0.0%; S2 tox: inconclusive; TGFb inhibitor: inconclusive; HepG2 viability: 14.1µM*; DRD3 agonist: 58.0*; D3 antag: 14.7

What do the screens show for `COc1ccc2oc(C(=O)NCCc3ccccc3)c(C)c2c1`?
ATXN2 expr inh: 4.47µM*; S2 tox: inactive; TGFb inhibitor: -1.2%; HepG2 viability: -9.0%; DRD3 agonist: 1.9; D3 antag: 0.0

How did CO[C@H]1C[C@H](O[C@H]2[C@H](C)[C@@H](O[C@@H]3O[C@H](C)C[C@H](N(C)C)[C@H]3OC(C)=O)[C@@H](C)C[C@]3(CO3)C(=O)[C@H](C)[C@@H](OC(C)=O)[C@@H](C)[C@@H](C)OC(=O)[C@@H]2C)O[C@@H](C)[C@@H]1OC(C)=O do in these assays?
S2 tox: inactive; DRD3 agonist: 6.5
